The results in this text go back to the antibiotic and cytotoxicity screens of Wong et al. (2023).

SMILES strings stand for the structures. In all, about 39,000 compounds went through this assay and about 1,500 (3.8%) were called active. This excerpt belongs to a sample that is enriched for actives.

The subject of the assay is HSkMC (human skeletal muscle cells). In words: cytotoxicity call (relative viability < 0.9). As to conditions: 10 µM.
In the case of `C[C@H](CO)N1C[C@H](C)[C@@H](CN(C)C(=O)c2ccc3c(c2)OCO3)Oc2cc(-c3cncnc3)ccc2S1(=O)=O`, the cytotoxicity call is “inactive”.
The value for `CS(=O)(=O)Nc1ccc2c(c1)[C@@H]1C[C@H](CC(=O)NCc3ccc(-c4ccccc4)cc3)O[C@H](CO)[C@@H]1O2` was “inactive”; that for `C[C@H]1CN([C@@H](C)CO)C(=O)c2cc(C#Cc3ccccn3)cnc2O[C@H]1CN(C)C(=O)CCN1CCCCC1` was “inactive”; that for `C[C@H](CO)N1C[C@H](C)[C@H](CN(C)Cc2ccc(Cl)c(Cl)c2)OCCCC[C@H](C)Oc2ccc(NC(=O)c3ccccc3)cc2C1=O` was “inactive”.
Turning to `Cc1noc(C)c1S(=O)(=O)Nc1cccc2c1O[C@H](CN(C)S(=O)(=O)c1ccccc1)[C@H](C)CN([C@@H](C)CO)C2=O`, the cytotoxicity call was “inactive”.
The value for `Cn1nnnc1SCC(=O)Nc1ncccn1` was “inactive”; that for `Cn1nnc2c1[C@H](COCC1CC1)CN(C(=O)CS(C)(=O)=O)C2` was “inactive”.
Take `C[C@@H]1CCCCO[C@H](CN(C)C(=O)Nc2ccc(F)cc2)[C@@H](C)CN([C@@H](C)CO)C(=O)c2cc(NC(=O)Nc3ccccc3)ccc2O1`: the cytotoxicity call was “inactive”.
As for `C[C@@H]1CN([C@H](C)CO)C(=O)Cc2cc(NC(=O)C3CCCCC3)ccc2O[C@@H]1CN(C)Cc1ccc(Oc2ccccc2)cc1`, the cytotoxicity call was “active”.
With `C[C@H]1CN([C@@H](C)CO)C(=O)c2cc(Br)cnc2O[C@H]1CN(C)Cc1ccccc1C(=O)O`, the cytotoxicity call is “inactive”.
Consider `C[C@@H]1CN([C@@H](C)CO)C(=O)Cc2cc(NC(=O)C3CCCCC3)ccc2O[C@H]1CN(C)Cc1ccc(C(=O)Nc2ccccc2N)cc1`, for which the cytotoxicity call was “inactive”.
The value for `C[C@H](CO)N1C[C@H](C)[C@@H](CN(C)C(=O)Nc2ccc(C(F)(F)F)cc2)Oc2ccc(NC(=O)Nc3ccc(F)cc3)cc2C1=O` was “inactive”; that for `C[C@H](CO)N1C[C@H](C)[C@H](CN(C)S(=O)(=O)c2ccccc2)Oc2c(NC(=O)C3CCOCC3)cccc2C1=O` was “inactive”.
In the case of `O=C(C[C@@H]1CC[C@@H](NC(=O)Cc2ccccn2)[C@H](CO)O1)NCCc1ccncc1`, the cytotoxicity call was “inactive”.
`OC1(c2ccc(Cl)c(C(F)(F)F)c2)CCN(CCCC(c2ccc(F)cc2)c2ccc(F)cc2)CC1` [listing 2 of 2 here]: the cytotoxicity call was “active”.
As to `OC1(c2ccc(Cl)c(C(F)(F)F)c2)CCN(CCCC(c2ccc(F)cc2)c2ccc(F)cc2)CC1` [listing 1 of 2 here], the cytotoxicity call is “active”.
For the compound `CCCNC(=O)N(C)C[C@@H]1Oc2cc(C#Cc3cccc(F)c3)ccc2S(=O)(=O)N([C@@H](C)CO)C[C@@H]1C`, the cytotoxicity call was “inactive”.
As to `OC[C@@H]1CC[C@@H]2O[C@H](CCc3ccc(C#Cc4ccccc4)cc3)[C@H](n3cc(-c4ccccc4)nn3)C[C@@H]2O1`, the cytotoxicity call is “active”.
In the case of `COc1cccc(C#Cc2ccc3c(c2)O[C@@H](CN(C)C(=O)c2ccccn2)[C@H](C)CN([C@H](C)CO)S3(=O)=O)c1`, the cytotoxicity call is “inactive”.
Consider `COc1ccc(S(=O)(=O)Nc2ccc3c(c2)C(=O)N([C@H](C)CO)C[C@H](C)[C@H](CN(C)Cc2ccc(-c4ccccc4)cc2)O3)cc1`, for which the cytotoxicity call was “inactive”.
The value for `COc1oc(C(=O)NC2CCCCC2)c(-c2ccc(Cl)cc2)c1S(=O)(=O)c1ccc2c(c1)OCCO2` was “inactive”; that for `C[C@H]1C(=O)C(=O)[C@@H]2O[C@@H]2C1=O` was “inactive”; that for `CN(C)N(C)C(=O)[C@@]1(Cc2ccccc2)CCCN(C(=O)[C@@H](Cc2c[nH]c3ccccc23)NC(=O)C(C)(C)N)C1` was “inactive”.
For the compound `C[C@H](CO)N1C[C@H](C)[C@H](CN(C)CC2CCOCC2)Oc2ncc(C#Cc3cccc(F)c3)cc2C1=O`, the cytotoxicity call is “inactive”.
Turning to `C[C@@H]1CN([C@H](C)CO)C(=O)c2cccc(NS(=O)(=O)c3ccc(Cl)cc3)c2O[C@@H]1CN(C)C(=O)Nc1ccc(C(F)(F)F)cc1`, the cytotoxicity call was “active”.
As for `COc1ccc(Oc2cc(NCCC(F)(F)F)c3ncc(-c4ccc(C(=O)NC5CC5)c(C)c4)n3n2)c(F)c1F`, the cytotoxicity call is “active”.
The value for `C[C@H]1CCCCO[C@H](CN(C)Cc2ccc(C(F)(F)F)cc2)[C@@H](C)CN([C@@H](C)CO)C(=O)c2cc(NC(=O)C3CCCCC3)ccc2O1` was “inactive”.
